A selection: hits, their analogues and other compounds. The true share with any hit is near 2.2%.
MEKK3 PB1 HTS – modulators (inhibitors or enhancers) of MEK5 binding to human MEKK3 PB1 domain; Q99759; bead-based flow cytometry, Alexa488-MEK5 binding to MEKK3; actives lie on both sides; 0 = blocked by unlabeled MEK5, 100 = vehicle; binding response (% of control), % at 10 µM; 1.4% of 290,000 active; AID 1529;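 active means binding response more than 3 SD above or below the average of its plate-row segment, actives on both sides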;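 further: Alexa488 bead fluorescence after subtracting the streptavidin-only scavenger bead signal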
VLA-4 inh – inhibition in a human VLA-4 binding assay | P13612 | 0.2% of 330,000 active | inhibition, % (about 7 µM as worked out from the volumes in the protocol) | VLA-4 expressing cells, ligand binding flow cytometry | AID 2557; in the data active means inhibition above about 50%
Target sequence (P13612 whole entry, looked up): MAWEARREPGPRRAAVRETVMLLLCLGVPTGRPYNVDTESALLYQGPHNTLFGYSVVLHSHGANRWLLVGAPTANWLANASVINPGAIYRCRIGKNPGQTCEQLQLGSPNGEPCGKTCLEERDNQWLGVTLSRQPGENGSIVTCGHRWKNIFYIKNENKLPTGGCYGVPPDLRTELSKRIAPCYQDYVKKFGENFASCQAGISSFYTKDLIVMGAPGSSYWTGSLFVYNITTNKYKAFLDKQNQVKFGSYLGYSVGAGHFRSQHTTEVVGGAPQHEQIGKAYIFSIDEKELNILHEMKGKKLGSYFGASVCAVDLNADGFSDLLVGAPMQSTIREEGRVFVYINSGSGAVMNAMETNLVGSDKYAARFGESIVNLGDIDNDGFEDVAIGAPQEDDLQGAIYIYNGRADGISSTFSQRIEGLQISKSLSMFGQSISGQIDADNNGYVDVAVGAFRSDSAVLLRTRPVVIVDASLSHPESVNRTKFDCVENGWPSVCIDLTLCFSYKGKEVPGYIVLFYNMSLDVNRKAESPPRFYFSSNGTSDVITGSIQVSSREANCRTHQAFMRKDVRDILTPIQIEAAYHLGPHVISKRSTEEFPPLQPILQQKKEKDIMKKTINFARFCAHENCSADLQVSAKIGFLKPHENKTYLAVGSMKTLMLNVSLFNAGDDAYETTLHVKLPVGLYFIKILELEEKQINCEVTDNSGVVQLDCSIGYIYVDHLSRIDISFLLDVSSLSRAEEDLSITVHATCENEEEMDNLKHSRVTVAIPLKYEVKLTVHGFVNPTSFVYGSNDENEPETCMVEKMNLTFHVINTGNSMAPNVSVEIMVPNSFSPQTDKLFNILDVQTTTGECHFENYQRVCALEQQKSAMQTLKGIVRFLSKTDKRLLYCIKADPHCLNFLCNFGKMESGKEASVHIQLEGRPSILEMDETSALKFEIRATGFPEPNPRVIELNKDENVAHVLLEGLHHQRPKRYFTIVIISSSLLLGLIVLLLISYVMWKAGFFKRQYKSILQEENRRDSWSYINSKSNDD
MEKK2wt PB1 HTS – raises or lowers MEK5 binding to wildtype human MEKK2 PB1 domain. Q9Y2U5. bead flow cytometry, Alexa488-MEK5 binding to MEKK2 WT; actives lie on both sides. 1.1% of 290,000 active. binding response (% of control), % at 10 µM; in the data active means binding response below about 67% or above about 130%
MEKK2mut PB1 HTS – signal of MEK5 binding to mutant human MEKK2 PB1 domain | 0.35% of 290,000 active | percent response, % at 10 µM | bead flow cytometry, Alexa488-MEK5 binding to MEKK2 mutant | AID 1530; in the data active means percent response above about 24%, passing the limit was not always enough
MEKK2wt confirm – raises or lowers MEK5 binding to wildtype human MEKK2, retest; shares compounds with MEKK3 PB1 HTS; bead flow cytometry, Alexa488-MEK5 binding to MEKK2 WT; actives lie on both sides; binding response (% of control), % at 10 µM; 2.4% of 5,900 active; in the data active means binding response below about 16% or above about 210%; inactive means in between
MEKK2mut confirm – signal of MEK5 binding to mutant human MEKK2, retest; bead flow cytometry, Alexa488-MEK5 binding to MEKK2 mutant; shares compounds with MEKK3 PB1 HTS; 2% of 5,900 active; percent response, % at 10 µM; AID 1893; in the data active means percent response mostly above about 71%, no sharp cut-off; inactive means mostly below about 38%;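 further: higher means compound restores mutant binding toward wildtype level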
MEKK3 confirm – confirmation of inhibitors of MEK5 binding to human MEKK3; binding response (% of control), % at 10 µM; bead flow cytometry, Alexa488-MEK5 binding to MEKK3; stronger effect = lower value; 1.8% of 5,900 active; AID 1894; shares compounds with MEKK3 PB1 HTS;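 active means binding response below 72% of control, or above a set upper limit, though filed actives all read lower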
Of the large screens only hits and unclear results are named; the others gave an inactive call (follow-up assays come after a bar, where shown); [ ] = another dose, or the depositor's remark.

CC1=C/C(=C\c2ccc(Br)o2)C(=O)O1	none
S=C(Nc1ccccc1Cl)NC1CCN(Cc2ccccc2)CC1	MEKK3 PB1 HTS 69[inhibitor] | MEKK2wt confirm inactive | MEKK2mut confirm inactive | MEKK3 confirm inactive
C=CCNC(=O)/C=C/c1c(F)cccc1Cl	MEKK3 PB1 HTS 184 | MEKK2wt confirm inactive | MEKK2mut confirm inactive | MEKK3 confirm inactive
CCC(C(=O)NC(C)(C)C)N(Cc1cccs1)C(=O)CNS(=O)(=O)c1ccccc1 (centres undefined)	MEKK3 PB1 HTS 132 | MEKK2wt confirm inactive | MEKK2mut confirm inactive | MEKK3 confirm inactive
Cc1cc(-c2nnnn2-c2ccc(F)cc2)no1	none
COc1cc(C2NC(=S)NC3=C2CCc2ccccc23)cc(OC)c1OC (centres undefined)	MEKK3 PB1 HTS 142 | MEKK2wt confirm inactive | MEKK2mut confirm inactive | MEKK3 confirm inactive
CN(C)c1ccc(C(=O)OCC(=O)c2ccc[nH]2)cc1	none (no result: MEKK3 PB1 HTS, MEKK2wt PB1 HTS, MEKK2mut PB1 HTS)
S=C(Nc1ccc(Cl)cc1Cl)NC1CCN(Cc2ccccc2)CC1	MEKK2mut PB1 HTS 53 (no result: VLA-4 inh) | MEKK2wt confirm inactive | MEKK2mut confirm inactive | MEKK3 confirm inactive
COc1ccc(CNCCNC(=O)c2ccco2)c(OC)c1OC	MEKK3 PB1 HTS 127 | MEKK2wt confirm inactive | MEKK2mut confirm inactive | MEKK3 confirm inactive
Cc1[nH]n(-c2ccc(F)cc2)c(=O)c1C=Nc1ccc(S(=O)(=O)N(C)C)cc1	MEKK2wt PB1 HTS 11[inhibitor] | MEKK2wt confirm inactive | MEKK2mut confirm inactive | MEKK3 confirm inactive
Cc1ccc2c(CC(=O)OCc3csc(C)n3)coc2c1	MEKK3 PB1 HTS 3.0[inhibitor], MEKK2wt PB1 HTS 3.0[inhibitor] | MEKK2wt confirm inactive | MEKK2mut confirm inactive | MEKK3 confirm inactive
CCOC(=O)c1ccc(NC(=O)C(=O)NCc2ccncc2)cc1	MEKK3 PB1 HTS 19.0[inhibitor], MEKK2wt PB1 HTS 24.0[inhibitor] | MEKK2wt confirm inactive | MEKK2mut confirm inactive | MEKK3 confirm inactive
CC(C)CN1CCNC(=O)C1CC(=O)NCCc1ccc(C(F)(F)F)cc1 (centres undefined)	MEKK2wt PB1 HTS 160 | MEKK2wt confirm inactive | MEKK2mut confirm inactive | MEKK3 confirm inactive
CCCCSc1ncnc2[nH]ncc12	none
COc1cc(OC)c2c(c1)C(=O)OC2	MEKK3 PB1 HTS 131 | MEKK2wt confirm inactive | MEKK2mut confirm inactive | MEKK3 confirm inactive
COc1cc(/C=N/n2cnnc2)ccc1OC(=O)c1cccnc1	none
Fc1ccccc1NC(=S)N1CCN(Cc2ccccc2)CC1	MEKK3 PB1 HTS 139 | MEKK2wt confirm inactive | MEKK2mut confirm inactive | MEKK3 confirm inactive
N/C(=N/O)c1ccccc1N1CCC(Cc2ccccc2)CC1	none
CC1CC(C)CN(C2CCCCC2NS(=O)(=O)c2ccc(Cl)cc2)C1 (centres undefined)	none
C=CCN(CC=C)C(=S)NC(=O)c1ccc(-c2ccccc2)cc1	none
CCc1ccc(OCC(=O)NC(=S)Nc2ccc(F)cc2)c(Br)c1	MEKK3 PB1 HTS 53[inhibitor] | MEKK2wt confirm inactive | MEKK2mut confirm inactive | MEKK3 confirm inactive
O=C(Nc1ccccc1N1CCOCC1)c1ccc(Cl)nc1	MEKK3 PB1 HTS 72[inhibitor] | MEKK2wt confirm inactive | MEKK2mut confirm inactive | MEKK3 confirm inactive
Cc1cccc(C)c1NC(=O)CCn1cnc2ccccc2c1=O	MEKK3 PB1 HTS 1.0[inhibitor], MEKK2wt PB1 HTS -2.0[inhibitor] | MEKK2wt confirm inactive | MEKK2mut confirm inactive | MEKK3 confirm inactive
Clc1ccc(OCCCN2CCc3ccccc3C2)c(Br)c1	MEKK2wt PB1 HTS 134.0 | MEKK2wt confirm inactive | MEKK2mut confirm inactive | MEKK3 confirm inactive
Oc1ccc(N=Nc2cccc(Cl)c2)cc1C=Nc1ccc(N2CCOCC2)cc1	none (no result: VLA-4 inh)
COC(=O)c1c(C)oc(C)c1S(=O)(=O)Nc1ccccc1	MEKK3 PB1 HTS 132 | MEKK2wt confirm inactive | MEKK2mut confirm inactive | MEKK3 confirm inactive
CCCN1C(=O)/C(=C\C=C2/Sc3ccccc3N2CC)SC1=S	MEKK3 PB1 HTS 37[inhibitor], MEKK2wt PB1 HTS 7.0[inhibitor] (no result: VLA-4 inh) | MEKK2wt confirm inactive | MEKK2mut confirm inactive | MEKK3 confirm 71
Cc1ccc2c(COC(=O)CNC(=O)c3ccco3)cc(=O)oc2c1C	none (no result: MEKK3 PB1 HTS, MEKK2wt PB1 HTS, MEKK2mut PB1 HTS)
O=C(O)CCC(=O)c1ccc(-c2ccccc2)cc1	MEKK3 PB1 HTS 67[inhibitor], MEKK2wt PB1 HTS 32[inhibitor] | MEKK2wt confirm inactive | MEKK2mut confirm inactive | MEKK3 confirm inactive
Cc1cc(Cl)c2oc(C(=O)N3CCN(c4ccncc4)CC3)c(C)c2c1	MEKK2wt PB1 HTS 147, MEKK2mut PB1 HTS 25 | MEKK2wt confirm inactive | MEKK2mut confirm inactive | MEKK3 confirm inactive
O=C(CCN1C(=O)C2CC=CCC2C1=O)Nc1cccc(S(=O)(=O)N2CCCCC2)c1 (centres undefined)	none (no result: MEKK3 PB1 HTS, MEKK2wt PB1 HTS, MEKK2mut PB1 HTS)
O=S(=O)(c1ccc2ccccc2c1)N1CCCOC1	none
COC(=O)C(Cc1ccc(O)cc1)NC(=O)C12CC3CC(CC(C3)C1)C2 (centres undefined)	none
CN(c1nc2ccccc2nc1Cl)S(=O)(=O)c1ccccc1	none
CCN1C(=O)/C(=C\C=C2/C=CC=CN2CC)SC1=S	none
CCOc1ccccc1C(=O)N[C@H](C(=O)Nc1nc2c(s1)CCCC2)C(C)C	MEKK3 PB1 HTS 137 | MEKK2wt confirm inactive | MEKK2mut confirm inactive | MEKK3 confirm inactive
CCOC(=O)C1CCCN(C(=O)c2ccc3ncsc3c2)C1 (centres undefined)	none (no result: MEKK3 PB1 HTS, MEKK2wt PB1 HTS, MEKK2mut PB1 HTS)
OCC[C@@H]1C[C@H](O)[C@@H](O)[C@]2(OCc3ccccc32)O1	none
CCCC(=O)OCC(=O)Nc1ccc2[nH]c(=O)[nH]c2c1	none
Clc1ccc(OCCOCCN2CCc3ccccc3C2)c(Cl)c1	none
CCNC(=S)NC1CC2CCCC(C1)N2Cc1ccc(C)cc1 (centres undefined)	none
N#CC(C#N)=Cc1cnc(N2CCN(c3ccccc3)CC2)s1	none
CCCN(C(=O)c1ccc(N(C)S(=O)(=O)c2ccc(C)cc2)cc1)C1CCS(=O)(=O)C1 (centres undefined)	none (no result: MEKK3 PB1 HTS, MEKK2wt PB1 HTS, MEKK2mut PB1 HTS)
CCOc1ccc(C(=O)NCC(=O)NCC2CCCCC2)cc1OCC	none
Cc1cc(C)c[n+](-c2nc3ccccc3nc2[N-]S(=O)(=O)c2ccc(Cl)cc2)c1	MEKK3 PB1 HTS 137 | MEKK2wt confirm inactive | MEKK2mut confirm inactive | MEKK3 confirm inactive
Cc1ccc(N/C(CSC(N)=O)=N\S(=O)(=O)c2ccc(C)cc2)cc1	MEKK3 PB1 HTS 128.0 | MEKK2wt confirm inactive | MEKK2mut confirm inactive | MEKK3 confirm inactive

Compound activity from PubChem.
